# From PubChem BioAssay
# BoNT-A LC inh2: BoNT/A light chain protease inhibitors, primary screen, biochemical, flow cytometry, MLPCN library | multiplex microsphere protease substrate cleavage | inhibition, % at 10 µM | actives 0.17% (n = 360,000) | AID 588499, 2011; further: plate controls were buffer without enzyme for full effect and enzyme alone for no effect
# BJeLR lethal: MLPCN primary cell-based screen for lethality selective to Ras in HRASV12 cells | BJeLR (HRASV12) viability, CellTiter-Glo ATP luminescence, 48 h | inhibition, % (test concentration not listed) | actives 0.17% (n = 300,000); in the data active means inhibition above about 50%; inconclusive means no clear call, values can overlap the other calls
# Anthrax LF inh2: Bacillus anthracis LF protease inhibitors, primary screen, biochemical, multiplex microsphere, MLPCN library; Lethal factor (Bacillus anthracis), P15917; multiplex microsphere protease cleavage assay; inhibition, % at 10 µM; actives 0.12% (n = 360,000); further: plate controls were buffer without enzyme for full effect and enzyme alone for no effect
# Target sequence (P15917 whole entry, looked up): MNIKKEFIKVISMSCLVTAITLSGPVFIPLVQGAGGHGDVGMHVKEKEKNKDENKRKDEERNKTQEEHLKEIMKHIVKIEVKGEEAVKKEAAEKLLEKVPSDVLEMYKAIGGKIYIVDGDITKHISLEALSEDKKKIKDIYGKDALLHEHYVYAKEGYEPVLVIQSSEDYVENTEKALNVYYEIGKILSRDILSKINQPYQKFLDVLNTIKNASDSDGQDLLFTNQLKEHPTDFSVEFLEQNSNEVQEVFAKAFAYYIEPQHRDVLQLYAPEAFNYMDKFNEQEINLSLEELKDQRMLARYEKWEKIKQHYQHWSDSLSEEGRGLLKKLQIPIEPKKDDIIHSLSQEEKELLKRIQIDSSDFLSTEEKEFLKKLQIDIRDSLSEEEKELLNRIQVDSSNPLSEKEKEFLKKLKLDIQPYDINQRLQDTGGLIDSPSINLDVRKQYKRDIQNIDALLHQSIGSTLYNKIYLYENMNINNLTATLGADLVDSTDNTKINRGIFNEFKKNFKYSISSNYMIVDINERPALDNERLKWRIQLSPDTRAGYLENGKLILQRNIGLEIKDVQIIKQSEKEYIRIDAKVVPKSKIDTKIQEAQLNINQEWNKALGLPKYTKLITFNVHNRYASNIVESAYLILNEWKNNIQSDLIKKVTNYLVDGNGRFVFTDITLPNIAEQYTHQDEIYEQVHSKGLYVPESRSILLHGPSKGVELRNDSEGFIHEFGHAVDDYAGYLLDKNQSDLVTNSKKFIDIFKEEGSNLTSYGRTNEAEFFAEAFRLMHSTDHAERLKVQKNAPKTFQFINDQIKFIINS
# BoNT F protease: BoNT/F light chain protease inhibitors, primary screen, biochemical, flow cytometry, MLPCN library | Multiplex microsphere protease cleavage assay | inhibition, % at 10 µM | actives 0.22% (n = 360,000) | AID 588497, 2011; in the data active means inhibition above about 35%, passing the limit was not always enough; inconclusive means no clear call, values can overlap the other calls; further: plate controls were buffer without enzyme for full effect and enzyme alone for no effect
# SARS 3CLpro inh: SARS-CoV 3CLpro protease inhibitors, primary screen, biochemical, quenched FRET; Replicase polyprotein 1ab (Severe acute respiratory syndrome coronavirus), P0C6X7; actives 0.14% (n = 290,000); recombinant SARS-CoV 3CLpro, quenched FRET peptide cleavage; inhibition, % at 6 µM; in the data active means inhibition above about 12%
# Autofluor counter: flagged as autofluorescent in microsphere protease counterscreen | compound autofluorescence counterscreen, microsphere flow cytometry; active compounds read high | fluorescence intensity (concentration not given with the values) | AID 624483 | actives 3.1% (n = 360,000); in the data active means fluorescence intensity above about 16000; inconclusive means no clear call, values can overlap the other calls
# Starred values were filed as active, the others as inactive; ? = inconclusive; . = not tested or not shown. The list is not random: actives were taken first. Their share in the collection is about 3.6%. Unless noted, no stated cut-off is given here; in the data, active means inhibition above about 30%; inconclusive means no clear call, values can overlap the other calls; inactive means below that.
SMILES,BoNT-A LC inh2,BJeLR lethal,Anthrax LF inh2,BoNT F protease,SARS 3CLpro inh,Autofluor counter
CCOC(=O)N1CCN(C(=O)C2CCN(C(=O)c3ccccc3C)CC2)CC1,0,.,4,-4,.,3681
C/C=C/C=[N+](\[O-])C(C)/C(=N/O)c1ccc(F)cc1 (configuration not stated),-2,-13,1,-5,-9,16840*
Cn1c(=O)c2c(ncn2CC(O)CO)n(C)c1=O (configuration not stated),0,-7,-6,-2,0,6303
O=C1C(c2ccc(F)cc2)N(C2CCCCC2)C(=O)CN1C1CCCC1 (configuration not stated),0,1,1,4,-11,9764
CCOc1ccc(OCc2ccc(C(=O)N3N=C(C(F)F)CC3(O)C(F)F)o2)cc1 (configuration not stated),-4,-8,-4,-3,-2,17666*
Cc1ccn2c(NCc3ccc4c(c3)OCO4)c(-c3ccc(O)cc3)nc2c1,-4,-8,-4,-7,-3,17253*
O=C(COC(=O)c1n[nH]c2ccccc12)NC(=O)NC12CC3CC(CC(C3)C1)C2,?,-1,-2,2,-1,19573*
CCOC(=O)c1[nH]c2ccccc2c1NC(=O)c1nonc1C,?,-2,-2,3,-4,21361*
CN1/C(=C/C2CC(=O)NC2=O)C(C)(C)c2ccccc21 (configuration not stated),5,.,2,4,4,19664*
O=C(NCc1ccncc1)c1nc(-c2ccc(C(F)(F)F)cc2)no1,0,7,-2,-1,1,2426
CCCCCn1c(CN2CCN(C(=O)OCC)CC2)nc2c1c(=O)n(C)c(=O)n2C,1,-6,4,-1,-5,7714
CN1C=Nc2c(ncn2C2CCC(CO)O2)C1O (configuration not stated),0,.,-4,-2,.,6255
Cc1ccc(-c2[nH][nH]c(=O)c(=O)c2N=Nc2ccccc2)cc1,-1,1,0,6,5,3265
Cc1cc(C)nc(N2CCCC(C(=O)Nc3nc4ccc(S(C)(=O)=O)cc4s3)C2)n1 (configuration not stated),2,4,1,1,-4,22009*
O=C(NCCc1ccccc1F)C1CCC(=O)N(CCCN2CCCC2=O)C1 (configuration not stated),-1,-1,-6,?,-7,3295
Cc1sc2ncn(CC(=O)NCC(=O)N(C)C3CCCCC3)c(=O)c2c1C,2,-23,-3,2,4,22154*
Cc1cc(C)nc(N2CCCC(C(=O)Nc3ccc4c(c3)OCCO4)C2)n1 (configuration not stated),0,-2,-2,4,-1,11029
COc1cc2cc(C(c3nnnn3C3CCCC3)N3CCCCC3)c(=O)[nH]c2cc1OC (configuration not stated),1,0,2,-1,2,19432*
CC1Cc2ccccc2N1c1ncnc2c1nnn2Cc1ccccc1Cl (configuration not stated),0,-10,-3,11,-1,4737
CC(CNC(=O)c1ccccc1Cl)NC(=O)c1ccccc1Cl (configuration not stated),-1,6,0,6,.,6198
Cc1c(C(=O)N2CCc3ccccc32)oc2c1C(=O)CC(C)(C)C2,2,.,0,1,-5,23325*
CCC(=O)Nc1c(-c2cccs2)c(=O)c2ccccc2n1C,1,6,-4,2,0,4280
Cc1nc(SCC(=O)NCC2CCCO2)[nH]c(=O)c1C (configuration not stated),4,-7,4,?,.,?
CCN(CC)Cc1c(C)[nH]c2ccc(NC(C)=O)cc2c1=O,0,.,-3,-8,.,2812
CC(OC(=O)C1CC=CCC1C(N)=O)C(Cl)=C(Cl)Cl (configuration not stated),2,-1,0,2,-4,22015*
SMILES,BoNT-A LC inh2,BJeLR lethal,Anthrax LF inh2,BoNT F protease,SARS 3CLpro inh,Autofluor counter
Cc1ccc(C(=O)NCCN2CCCC2)cc1,0,-4,-2,-11,2,3009
C=CCSc1nnc(-c2c[nH]c3ccccc23)n1CCOC,1,0,-2,-1,-3,22750*
CCCNS(=O)(=O)c1ccc(OCC(=O)OC)cc1,-1,3,1,-3,-9,24397*
O=c1c2ccccc2nc2sc(Nc3ccc(F)cc3)nn12,-1,.,5,0,.,2784
COc1cc2c3c(c1)/C(=C1/SC(NC(C)=O)=NC1=O)C(=O)N3C(C)(C)C=C2C,0,-11,-4,10,3,4949
COc1ccc(-c2cc(C(=O)NCc3ccccc3)no2)cc1OC,3,3,4,3,-2,21267*
O=C(CC(NC(=O)c1ccccc1Cl)c1ccccc1)Nc1ccc2c(c1)OCO2 (configuration not stated),1,.,0,0,-3,20052*
COc1ccc(C(=O)Nc2ccc3c(c2)C(=O)NC3=O)cc1,0,-6,-4,-6,2,4424
CCOC(=O)N1CCN(C(=O)CSCC(=O)Nc2nc(-c3ccc4c(c3)OCO4)cs2)CC1,2,.,-6,2,0,19205*
COc1ccc(-c2nc3nc(C)c(Cc4ccccc4)c(=O)n3[nH]2)cc1,0,3,-1,0,1,22311*
Cc1sc2nc(CN3CCCC3)nc(N3CCN(S(=O)(=O)c4cccs4)CC3)c2c1C,?,5,0,-4,-2,24350*
CCCN(CCC)C1Sc2ccc(C(=O)OC)cc2NC1=O (configuration not stated),1,5,-1,1,-1,19484*
O=C(CSCc1cccc(Cl)c1)NCc1ccc2c(c1)OCO2,2,-7,-6,3,-2,21289*
Cc1ccc2cccnc2c1NC(=S)NC(=O)c1ccccc1,?,-8,2,1,0,22969*
CCn1cc(C(=O)NCCCN2CCCC2)c(=O)c2cc(S(=O)(=O)N3CCc4ccccc4C3)ccc21,0,4,-3,-6,1,6193
COc1cccc(C(=O)Nc2cccc3ccccc23)c1,-1,5,0,-16,-2,3063
C=CSc1sc(Cl)c(N(CC)CC)c1[N+](=O)[O-],0,17,0,-9,-6,4528
CC(C)CCNC(=O)C1CC2Cn3c(nc4cc(Cl)c(Cl)cc43)C2N1C (configuration not stated),0,-3,-6,-2,.,3709
COc1ccc(CNC(=O)CN(Cc2ccccc2)S(=O)(=O)c2ccc(Cl)cc2)cc1,-1,14,-1,-3,0,22889*
O=[N+]([O-])c1cccc(C(=Nc2ccc(Cl)cc2)NO)c1,-1,-4,-5,-8,0,6289
CCOC(=O)C1(CC2CC2)CCN(S(=O)(=O)/C=C/c2ccccc2)CC1,0,6,-1,-6,5,4331
COc1cc(C2Nc3ccc4ncccc4c3C3=C2C(=O)CC(C)(C)C3)cc(OC)c1O (configuration not stated),-1,1,1,1,2,23335*
Cc1ccccc1Nc1nn2c(=O)c3ccccc3nc2s1,0,4,0,-2,1,23125*
